Measured values: PubChem BioAssay (NCI)
The panel holds about 83,000 compounds, 20% with a hit somewhere; the sample as a whole holds those more often.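 Negative percent growth values reflect cell death: -40 means 40% of the cells present at the start died, and -100 means all died.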 Calls of active or inactive are those of the source. Rule for the calls: active = growth percent below 10; inactive = the rest.

Experiments:
Assay in all cases: NCI-60 one-dose screen, 48 h (100 = growth as untreated, 0 = no growth, -100 = all killed)
Settings in all cases: 10 µM unless noted
[1] = test system: SR leukemia
[2] = test system: OVCAR-8 ovarian
[3] = test system: OVCAR-5 ovarian
[4] = test system: OVCAR-4 ovarian
[5] = test system: SK-OV-3 ovarian
[6] = test system: IGROV1 ovarian
[7] = test system: OVCAR-3 ovarian
[8] = test system: HS 578T breast
[9] = test system: NCI/ADR-RES ovarian
[10] = test system: T-47D breast
[11] = test system: BT-549 breast
[12] = test system: MDA-MB-435 melanoma
[13] = test system: SW-620 colon
[14] = test system: MCF7 breast
[15] = test system: HCT-116 colon
[16] = test system: HCC-2998 colon
[17] = test system: KM12 colon

Measured: growth

CCCCCCCCCCCCCCCC1=NC(C)(C)CN1C(C)C
inactive: [3] 56.2% | [4] 24.3% | [11] 71.3%
active: [1] -49.7% | [2] -16.8% | [5] -6.62% | [6] -32.9% | [7] -43.2% | [8] -31.6% | [9] -22% | [10] -11.2% | [12] -59.3% | [13] -69.1% | [14] -27.6% | [15] -73.5% | [16] -89.9% | [17] -73.2%

Cc1cc(N)cc(C)c1-c1c(Br)cc(N)cc1Br
active: [1] 9.99% | [5] 6.33% | [7] 1.61% | [9] -1.83% | [12] -44.3%
inactive: [2] 31% | [3] 45.9% | [4] 61.9% | [6] 21% | [8] 34.1% | [10] 36.3% | [11] 35.8% | [13] 34.5% | [14] 27.1% | [15] 23.3% | [16] 42.3% | [17] 23.8%

O=C(Nc1cccc(-n2ccc3c(NC(=O)c4ccccc4)nccc32)c1)c1ccc(N2CCOCC2)c(C(F)(F)F)c1
inactive: [2] 16.3% | [3] 41.1% | [4] 51.7% | [7] 26.9% | [8] 55.5% | [9] 14.3% | [11] 25.2% | [13] 26.9% | [14] 14% | [15] 12.5%
active: [1] 2.76% | [5] -6.21% | [6] 8.99% | [10] 7.57% | [12] 5.17% | [16] 8.77% | [17] 7.93%

CC(C)c1nc2ccccc2n1CC(=O)N/N=C/c1cccc(O)c1
inactive: [1] 89.7% | [2] 92.6% | [3] 108% | [4] 104% | [5] 93.2% | [6] 118% | [7] 109% | [8] 98.3% | [9] 109% | [10] 103% | [11] 99.7% | [12] 99.8% | [13] 93.6% | [14] 105% | [15] 87% | [16] 104% | [17] 103%

CC(=O)N1N=C(C2C(=O)N(C)C(=O)N(C)C2=O)CC1c1ccccc1C(=O)O (stereo not given)
inactive: [1] 93% | [2] 103% | [3] 104% | [4] 113% | [5] 94.8% | [6] 112% | [7] 109% | [8] 92.1% | [9] 105% | [10] 95.4% | [11] 91.8% | [12] 102% | [13] 107% | [14] 101% | [15] 91.3% | [16] 113% | [17] 114%

O=C(O)C(CCc1ccccc1)NCc1ccccc1 (stereo not given)
inactive: [1] 106% | [2] 106% | [3] 93.5% | [4] 78.5% | [5] 98.5% | [6] 101% | [7] 100% | [8] 99.4% | [9] 93.7% | [10] 96.3% | [11] 47.4% | [12] 104% | [13] 102% | [14] 95.3% | [15] 90.7% | [16] 97.2% | [17] 100%

Clc1ccc(-c2cnc3nonc3n2)s1
active: [12] -10.6%
inactive: [1] 38.4% | [2] 67.3% | [3] 91.5% | [4] 89.9% | [5] 98.1% | [6] 71.3% | [7] 23.1% | [8] 90.3% | [9] 98.5% | [10] 58.4% | [11] 93.8% | [13] 82.6% | [14] 38.7% | [15] 67% | [16] 109% | [17] 77.1%

CCN(CC)CCNC(=O)n1cc(-c2ccncc2)c(-c2cc(Cl)cc(OC)c2)n1
inactive: [1] 51% | [2] 27.7% | [3] 88.4% | [4] 70.4% | [5] 47.8% | [6] 86% | [7] 94.3% | [8] 88% | [9] 86% | [10] 87.3% | [11] 95.6% | [12] 83.5% | [13] 100% | [14] 87.7% | [15] 85.5% | [16] 113% | [17] 98.3%

N#Cc1ccc(-c2ccc(-c3cccs3)o2)cc1F
inactive: [1] 85% | [2] 64.2% | [3] 101% | [4] 77.5% | [5] 52.1% | [6] 82.4% | [7] 80.5% | [8] 51.2% | [9] 72.1% | [10] 23.7% | [11] 78% | [12] 94.8% | [13] 98.5% | [14] 26.4% | [15] 64.5% | [16] 91.5% | [17] 83.2%

c1ccc2oc(-c3cnc4nonc4n3)cc2c1
inactive: [1] 106% | [2] 93.6% | [3] 104% | [4] 106% | [5] 84.8% | [6] 87.2% | [7] 108% | [8] 89.2% | [9] 92.4% | [10] 79.7% | [11] 95.8% | [12] 109% | [13] 94% | [14] 88.5% | [15] 90.1% | [16] 120% | [17] 112%

Fc1ccc(-c2cnc3nonc3n2)c(F)c1
inactive: [1] 74.5% | [2] 102% | [3] 96.8% | [4] 93.3% | [5] 92.1% | [6] 108% | [7] 81.5% | [8] 98.1% | [9] 104% | [10] 80.8% | [11] 91.6% | [12] 84.4% | [13] 97% | [14] 85% | [15] 96.9% | [16] 93.5% | [17] 82.9%

CN1C(=O)N(C)C2C1NN=c1s/c(=C\c3ccc(C(F)(F)F)cc3)c(=O)n12 (stereo not given)
inactive: [1] 16.8% | [2] 29.1% | [3] 49.3% | [4] 63.8% | [5] 32.1% | [6] 46.4% | [8] 18.5% | [9] 15.4% | [10] 24.6% | [11] 50.4% | [13] 19.1% | [14] 12% | [15] 26.9% | [16] 54.9% | [17] 16.3%
active: [7] 3.49% | [12] -52.1%

CCN1C(=O)N(CC)C2C1NN=c1s/c(=C\c3ccco3)c(=O)n12 (stereo not given)
inactive: [1] 17% | [2] 27.8% | [3] 36.7% | [4] 63.3% | [5] 31.6% | [6] 36.9% | [8] 29.6% | [10] 27.8% | [11] 53.9% | [13] 20.2% | [14] 12.1% | [15] 23.5% | [16] 23% | [17] 15.9%
active: [7] -12% | [9] 9.31% | [12] -56.9%

COc1cnc2c(c1)C(=O)c1c-2n(CCCN2CCN(C)CC2)c(=O)c2cc(Cl)ccc12
inactive: [2] 31% | [3] 77.9% | [4] 43.9% | [5] 52.3% | [6] 58.9% | [7] 68.3% | [8] 54.8% | [9] 44.8% | [11] 56.5% | [12] 38% | [14] 20.8% | [15] 32% | [16] 66.8% | [17] 45.5%
active: [1] -9.29% | [10] 8.74% | [13] 1.45%

C#Cc1cccc(Nc2nc3cc([N+](=O)[O-])ccc3nc2Nc2ccc(O)cc2)c1
inactive: [2] 18.3% | [3] 45.8% | [4] 43.9% | [5] 39% | [6] 27.2% | [8] 44.6% | [9] 24.7% | [11] 27.7% | [12] 12.2%
active: [1] 3.34% | [7] -26.2% | [10] -0.313% | [13] -52.9% | [14] 2.84% | [15] -11.9% | [16] 5.14% | [17] -36.3%
